Experimental data taken from PubChem BioAssay AID651784 (National Center for Advancing Translational Sciences (NCATS), 2012).
Results filed as inconclusive are left out. Active and inactive are the calls of the source. Calls follow the shape of the dose curve; as a rule, active = well fitted inhibition curve with a large enough effect; inconclusive = small, poorly fitted or top-dose-only effect; inactive = no such curve, though single readings can be large or run the other way.

Test: Acumen qHTS Assay for Inhibitors of the mTORC1 Signaling Pathway in MEF (Tsc2-/-, p53-/-) Cells: Hit Validation;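 also: phospho-rpS6 Ser235/236 immunofluorescence normalized to propidium iodide cell count; nearly all actives have a fitted effect of over 65% in size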;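 as to activity change, negative = inhibition: cells exposed to compound for 24 hours; plate controls were DMSO for no effect and 7.5 nM rapamycin control for full effect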
Settings: Acumen imaging; activity change, negative = inhibition: at 37.3 µM (top of the series)
Potency is read from the fitted curve at half-maximal effect.

SMILES	Potency	activity change, negative = inhibition [%]
CCNc1nc2c(c(=O)[nH]c(=O)n2C)n1CC(O)COc1ccc(Cl)cc1Cl (configuration not stated)	0.147 µM (active)	
O=c1oc2ccccc2cc1-c1cn2cc(Cc3ccccc3F)sc2n1	16.5 µM (active)	
Cn1nc(-c2ccc(OCC(=O)Nc3ccccc3)cc2)c2ccccc2c1=O		-11.2
Cc1ccccc1CS(=O)(=O)c1ncc(Cl)c(C(=O)Nc2nnc(C(C)C)s2)n1		-92.9
COc1cc2c(cc1OC)n(CC(=O)c1ccc(F)cc1)c(=O)n1nc(CCn3nc(C)cc3C)nc21		-5.74
CC(=O)Nc1ccc(NC(=O)c2nc(S(=O)(=O)Cc3ccc(F)cc3)ncc2Cl)cc1	2.61 µM (active)	
CCCCN(C)CC(O)Cn1cc(/C=C/C(=O)c2ccc(C)cc2)c2ccccc21 (configuration not stated)	13.1 µM (active)	
COc1ccc(CCNC(=O)CCCn2nc(C)c3sc4ccccc4c3c2=O)cc1OC		-12
CCOC(=O)c1c(NC(=O)c2nc(S(C)(=O)=O)ncc2Cl)sc(C(C)=O)c1C	4.14 µM (active)	
O=C(NCc1ccccc1)c1ccc2c(c1)N(Cc1ccccc1F)C(=O)c1ccccc1S2=O (configuration not stated)		-33
COc1cc(-c2ccno2)ccc1S(=O)(=O)N1CCN(c2cc(C)ccc2C)CC1		-45.4
CCOc1ccc(S(=O)(=O)N(C(C)=O)c2ccc3oc(C)c(C(=O)OC)c3c2)cc1		-69.9
Cc1nn(CC(=O)NCc2ccccc2Cl)c(=O)c2cccn12		6.27
COc1ccc(Cl)cc1S(=O)(=O)NCc1ccc2c(c1)CCN2C(=O)c1cccc(C)c1		-22.6
COc1ccc(N(Cc2ccccc2)C(=O)c2nc(S(C)(=O)=O)ncc2Cl)cc1	1.85 µM (active)	
CCCC1=Nc2cc(C(=O)NC3CCCC3)ccc2Sc2ccc(C)cc21	1.17 µM (active)	
COc1ccc(C2CC(=O)c3c([nH]c(C(=O)OC4CCCCCC4)c3C)C2)cc1OC (configuration not stated)		8.05
Cc1ccc(-c2nnc(C3CCN(S(=O)(=O)c4ccc(C)c(C)c4)CC3)o2)cc1		-7.22
CCOC(=O)N1CCN(Cc2nc3cc(NC(=O)c4ccc([N+](=O)[O-])cc4)ccc3n2C(C)C)CC1		-17.8

SMILES	Potency	activity change, negative = inhibition [%]
COc1cccc(-c2oc3ccc(C)cc3c(=O)c2O)c1		-44.4
Cc1cccc(-n2cnc3cc(C(=O)NC4CCCCCC4)ccc32)c1	18.5 µM (active)	
Cc1ccc(C(C)C)c(OCC(=O)Nc2cc(-c3nc4ccccc4[nH]3)ccc2C)c1		-3.97
O=C(Nc1ccccc1F)c1nc(S(=O)(=O)Cc2ccccc2F)ncc1Cl	2.93 µM (active)	
CC(C)CCNC(=O)C(=O)Nc1c2c(nn1-c1ccc(Cl)cc1)CSC2	5.85 µM (active)	
COc1cc(CNc2ccc3c(c2)ncn3C(C)C)cc(OC)c1OC		-25.9
CCOc1cc(CNc2ccc(O)cc2)cc(Cl)c1OCc1ccccc1		-9.52
CCN(CC)CCNC(=O)c1ccc(Cn2c(=O)c3cccn3c3cccnc32)cc1		-24.3
COc1ccc(CNC(=O)c2nc(S(=O)(=O)Cc3ccccc3)ncc2Cl)cc1		-99.8
Cc1ccc(-c2noc(CCC(=O)N(C)c3ccccc3F)n2)cc1		5.93
CCOC(=O)N1CCN(Cc2nc3cc(NC(=O)CC(C)C)ccc3n2C(C)C)CC1	2.61 µM (active)	
CC(C)(C)OC(=O)N1CCC(c2c(C(=O)NCCN3CCC(Cc4ccccc4)CC3)cnn2-c2cccc(Cl)c2)CC1		-98.8
CCS(=O)(=O)c1ccccc1C(=O)N(Cc1cccnc1)c1nc2cc(C)c(C)cc2s1		-10
COC(=O)c1c(C)oc2ccc(N(C(=O)c3ccncc3)S(=O)(=O)c3ccc(OC)cc3)cc12	1.85 µM (active)	
COc1cc(C(=O)CC2(O)C(=O)N(Cc3ccccc3Cl)c3ccccc32)cc(OC)c1OC (configuration not stated)		-2.03
CCCc1oc2ccc(NS(=O)(=O)c3ccc(OCC)cc3)cc2c1C(=O)OCC	4.14 µM (active)	
CCC(C)NC(=O)c1sc2nc(C)c(C(=O)Nc3ccc(C)cc3C)c(-c3ccc(Cl)cc3)c2c1N (configuration not stated)		-10.2
CCOc1ccc(NC(=O)CSc2oc(-c3ccc(F)cc3)nc2S(=O)(=O)c2ccc(C)cc2)cc1	4.65 µM (active)	
